A selection follows.
aSyn UTR act = Activators via SNCA 5'UTR binding, MLPCN; alpha-synuclein 5'UTR reporter, activators screen; activity score, % (tested at 7.5 µM), hits read low; hit rate 7.1% among 300,000; AID 1814; in the data active means activity score below about -60%
* marks the source's active call; other numbers are inactive results.

SMILES | aSyn UTR act
Cc1ccccc1NC(=O)c1cccc2nccnc12 | -74*
O=C(NCCC1CCCCN1S(=O)(=O)c1ccc(Cl)cc1)C(=O)NCc1ccncc1 (stereo unspecified) | 62
Cc1cccc(NCCC(=O)c2ccc(Br)cc2)c1 | -94*
CCOC(=O)c1oc2ccccc2c1NC(=O)COc1ccc(F)cc1 | 61
O=C(CSCC(=O)N1CCCCC1)Nc1nc(-c2ccc(Cl)s2)cs1 | -118*
CCCCc1c(C)nc2cc(-c3ccco3)[nH]n2c1=O | -68*
O=C(Nc1cnc2sc3c(n2c1=O)CCCC3)c1ccc(F)cc1 | -105*
COc1ccc(-c2csc(-c3ccccc3)n2)c(OC)c1 | -202*
CCC(=O)Nc1ccc2nc(C3CC3)n(Cc3ccc(C(C)(C)C)cc3)c(=O)c2c1 | -150*
N=c1oc2cc(O)ccc2cc1C(=O)Nc1ccc(Cl)cc1 | -126*
O=C(Nc1ccc(Cl)cn1)c1ccc2nccnc2c1 | -112*
COc1ccccc1N=C(C)C1=C(O)CC(c2ccccc2)CC1=O (stereo unspecified) | 122
O=C(N/N=C/C(Br)=C/c1ccccc1)C(O)c1ccccc1 (stereo unspecified) | -74*
CCCn1c(Sc2nnnn2-c2ccccc2)n[nH]c1=O | -98*
O=C(NN=C1CCN(Cc2ccccc2)CC1)c1ccccc1 | -88*
O=C(N[C@H]1CC1c1ccccc1)c1ccc([N+](=O)[O-])cc1 (stereo partly specified) | -107*
CCOC(=O)Cc1c(C)nc2c(-c3ccccc3)cnn2c1C | -70*
Cc1nc2ccc(S(=O)(=O)Nc3cc(-c4nc5cccnc5s4)ccc3C)cc2s1 | -85*
COc1ccc(Cl)cc1C(=O)Nc1nc2ccccc2[nH]1 | 89
CN(c1ccc(C(=O)Nc2ccc3c(c2)OCCO3)cc1)S(C)(=O)=O | -149*
CCCCOC(=O)Nc1nc2ccc(OC)cc2s1 | -103*
COC(=O)c1ccc(NC(=O)Cn2nnc3ccccc32)cc1 | -174*
Cc1ccc(C(=O)NC2CCC(C)CC2)s1 (stereo unspecified) | -92*
COc1ccc(C(NC(=O)C(C)C)c2ccc3cccnc3c2O)cc1 (stereo unspecified) | 79
CN(C)S(=O)(=O)c1cccc(C(=O)Nc2ccc3c(c2)CCC3)c1 | -115*
SMILES | aSyn UTR act
O=C(Nc1ccccc1C(=O)Nc1nnc(C(F)(F)F)s1)c1ccccc1 | 59
O=C(c1cc(-c2cccc(Cl)c2)on1)N1CCCCCC1 | -175*
COc1ccc(-c2nnc(N(C)C(=O)c3cccnc3)s2)cc1 | -108*
COc1ccc(/C=N/Nc2snc(SC)c2C#N)cc1OC | -146*
O=[N+]([O-])c1cc(C=Nc2ccc3ccccc3c2)ccc1Br | -119*
CC(NC(=O)c1noc2c1CCCCC2)c1ccccc1 (stereo unspecified) | -78*
COc1ccc(C(=O)n2c(-c3ccco3)nc3ccccc32)cc1 | -100*
CN(C)c1ccc(NC(=O)/C=C/c2ccccc2Cl)cc1 | -161*
COc1cccc(C(=O)N/N=C(\C)c2ccc(NC(=O)Cc3ccccc3)cc2)c1OC | -88*
CN(C)c1ccc(CNc2nc3ccccc3s2)cc1 | 80
Cc1ccc(-c2cc(C(=O)Nc3cccnc3)[nH]n2)c(O)c1C | -202*
CCn1nnc(NC(=O)c2ccc(C(C)(C)C)cc2)n1 | -112*
CC(=O)Nc1ccc(SCC(=O)Nc2sccc2C#N)cc1 | -111*
COc1cccc2c1C(=O)c1c(O)c3c(c(O)c1C2=O)C[C@@](O)(C(=O)CO)C[C@@H]3O[C@H]1C[C@H](N)[C@H](O)[C@H](C)O1 | 109
Cn1c(SCCOc2ccc(F)cc2)nnc1-c1ccncc1 | -62*
COc1cccc(C(=O)CSc2nccn2C)c1 | -84*
Cc1cccc(C(=O)Nc2ccc(C(=O)c3ccccc3)cc2)c1 | -106*
O=C1c2ccc3c4c(ccc(c24)C(=O)N1CCCCO)C(=O)N(CCCCO)C3=O | 111
C/C(=N\Nc1nc(C(C)(C)C)cs1)c1ccccc1 | -160*
N#C/C(=C\c1ccc(Cl)cc1)c1nc2ncccc2[nH]1 | -94*
CCOc1ccc(N/C=C/C(=O)c2ccc(OC)c(OC)c2)cc1 | -175*
Cc1nc2ccccc2c(=O)n1/N=C1\C(=O)N(C)c2ccccc21 | -83*
NC(=O)c1ccc2nc(NC(=O)c3ccc(N)cc3)sc2c1 | -79*
COCC(=O)Nc1nc(-c2ccc(-c3ccccc3)cc2)cs1 | -220*
O=c1c2ccccc2nnn1CSc1ccc2c(c1)OCCO2 | -145*
SMILES | aSyn UTR act
O=C(c1ccco1)N1CCN(C(=O)N2c3ccccc3Sc3ccccc32)CC1 | 81
Cc1cc(Cl)c2oc(C(=O)N(C)C3CCOC3)c(C)c2c1 (stereo unspecified) | -108*
COc1ccc(Cc2nnc(-c3ccccc3)o2)cc1 | -94*
Cc1nnc(-c2ccccc2)c(=O)n1/N=C/c1c(O)ccc2ccccc12 | 83
CCc1ccc(CN(C(=O)c2cc3ccccc3oc2=O)C2CCS(=O)(=O)C2)cc1 (stereo unspecified) | -144*
CSc1ccc(/C=N/NC(=O)c2cccc(O)c2)cc1 | -167*
COCC(C)N=C1NN=C(c2cc(C)n(Cc3ccccc3Cl)c2C)CS1 (stereo unspecified) | -141*
Cc1ccc(NC(=O)c2c(O)c3ccccc3n(C)c2=O)nc1 | -98*
Fc1ccccc1CSc1nnnn1-c1ccc2c(c1)OCO2 | -65*
COc1ccccc1OCC(=O)Nc1ccc2c(c1)OCCO2 | -89*
O=C(CNC(=O)c1sc2ccccc2c1Cl)NC1CC1 | -118*
O=C(/C=C/c1ccc(F)cc1)Nc1nc2ccccc2[nH]1 | -129*
NC(=O)C1(N2CCCCC2)CCN(C2CC(=O)NC2=O)CC1 (stereo unspecified) | -86*
Cc1cc(C)n(-c2nc(Nc3ccccc3C(F)(F)F)nc(-n3nc(C)cc3C)n2)n1 | 62
Cc1ccc2[nH]c3c(=O)n(N)c(C)nc3c2c1 | -70*
CC(=O)Nc1ccccc1C(=O)C(=O)Nc1ccc(C)c(F)c1 | -264*
Nc1ccc2c(c1)C(=O)C(=O)c1ccccc1-2 | 130
Cc1ccc(CC(=O)Nc2nc3ccccc3s2)cc1 | -96*
Cc1cc(NC(=O)c2cccs2)ncc1NC(=O)C(C)C | -145*
CCC1CCCCN1c1nc(-c2cccc(OC)c2O)nc2ccccc12 (stereo unspecified) | -98*
CCc1ccccc1NC(=O)c1cc(-c2cccc(O)c2)on1 | -81*
CC(=O)Nc1ccc(S(=O)(=O)N(Cc2cc3ccc(C)cc3[nH]c2=O)CC2CCCO2)cc1 (stereo unspecified) | 82
COc1ccc(-c2ccc(SCC(=O)Nc3nnc(C)s3)nn2)cc1 | -87*
CCn1cc(C(=O)NCCCN(C)C)c(=O)c2cc(F)c(N3CCN(C)CC3)cc21 | -65*
COc1ccc(Nc2ccc([N+](=O)[O-])cn2)cc1 | -120*
SMILES | aSyn UTR act
Cc1ccc(Cc2cnc(NC(=O)c3cccs3)s2)cc1 | -91*
N#C/C(=C\c1ccco1)Sc1nc2ccccc2s1 | -84*
O=C(Nc1cccc(Cl)c1)Nc1ccc2nccnc2c1 | -163*
Oc1c(Cl)cc(Cl)cc1C=Nc1cc(C(F)(F)F)ccc1N1CCc2ccccc2C1 | -98*
COC(=O)c1sc(NC(=S)NC(=O)c2ccccc2C)nc1C | -93*
Cc1cc(/C=N/n2cnnc2)c(C)n1-c1ccc(OCc2ccccc2F)cc1 | -82*
Brc1ccc(-c2csc(N3CCC(c4ccccc4)C3)n2)cc1 (stereo unspecified) | -86*
COC(=O)c1sc(NC(=S)NC(=O)c2cccc(Br)c2)nc1C | -104*
CCOC(=O)C1(CCc2ccccc2)CCN(C(=O)Cc2nonc2C)CC1 | -78*
Oc1ccc(-c2nccc(-c3cccs3)n2)cc1 | -157*
COc1ccc(/C=N/N=C2/SCC(=O)N2Cc2ccccc2)cc1 | -170*
O=C(Nc1cccc(F)c1)Nc1ccc(Cl)cn1 | -135*
C/C(=N\NC(=O)c1ccccc1O)c1ccc(NC(=O)Cc2ccccc2)cc1 | -71*
O=C1CC(c2cc(Br)ccc2F)c2cc3c(cc2N1)CCC3 (stereo unspecified) | 65
O=C(COc1ccc(Cl)cc1)Nc1ccc(Cl)cn1 | -125*
O=C(CCc1ccccc1)Nc1ccc2ccccc2n1 | -146*
